A short description of assay [1]: reduced viability of SK-BR-3 breast cancer cells – cell-based, 24 h, human, pilot screen (AID 572;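 active = viability at or below 10% of carrier control in both of two separate runs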;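 also: compound exposure lasted between 18 and 24 h rather than exactly 24 h; 100% = carrier-treated control wells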). The note with it: SK-BR-3 viability, CellTiter-Glo luminescence, at 10 µM, stronger effect = lower value. (ATP-based viability assays read luminescence as a measure of living cells.)
Assay [2] can be described thus: HUVEC growth inhibition – cell-based, human, primary screen (AID 575;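 active = viability at or below 30% in both replicate assays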;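 also: 100% = median of untreated cell wells with 0.1% DMSO on each plate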). The conditions noted are these: HUVEC proliferation, CellTiter-Glo luminescence, 72 h; at 10 µM; stronger effect = lower value.
Assay [3] in a line: H69AR cell proliferation blockers – human, duplicate replicates, primary screen (AID 580;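 active = viability at or under a set limit in both replicates, limit being median viability minus 3 SD, cut at about 48% in these data, passing the limit was not always enough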;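 also: 100% = mean luminescence of untreated wells and 0% = no signal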). The note with it: H69AR lung tumor cells viability, ATP luminescence, 72 h; at 10 µM; stronger effect = lower value.
A short description of assay [4]: MRP1 drug-resistance reversers in H69AR cells – cell-based, doxorubicin co-treatment, pilot screen (AID 601;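 active = viability loss from added drug above about 55%, and viability with drug at most 40%, in both replicates, limit read from the data, passing the limit was not always enough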). The conditions noted are these: CellTiter-Glo, 72 h, at 10 µM; for differential viability (reversal): stronger effect = higher value.
A short description of assay [5]: yeast transport mutant growth inhibition pilot in 384-well plates, post-Golgi transport modulator project (AID 636; in the data active = inhibition above about 31%). The note with it: absorbance 615 nm, about 18 h, stronger effect = higher value.
Assay [6] in a line: growth suppression of yeast trafficking mutant, preliminary HTS, modulators of trafficking downstream of Golgi apparatus project, 1536-format plate, OD 615 nm (AID 637). The note with it: yeast transport mutant growth, absorbance 615 nm, 18 h; stronger effect = higher value.
[7] abbreviates: H69AR cells + 2 uM doxorubicin, measured here: viability with 2 uM doxorubicin, stronger effect = lower value.
The mark [8] stands for this setting: H69AR cells, compound alone cytotoxicity.

The structures appear in SMILES notation. The source made the active and inactive calls. Rule as the data show it, unless noted: active = inhibition above about 30%; inactive = the rest.

What is called viability is a read-out of living cells in per cent, often relative to untreated cells. A word on the inhibition: it is the relative decrease from the control value, in per cent.

Consider `CCN(C(=O)c1c(OC)cccc1OC)c1nnc(-c2cccnc2)s1`, for which the viability in assay [1] is 95% (inactive); in assay [2], 87.7% (inactive); in assay [3], 92.7% (inactive); in assay [4] (setting [7]), 90.8%; in assay [4] (setting [8]), 92.7%. For the same compound, the differential viability (reversal) in assay [4] (H69AR cells + 2 uM doxorubicin) was 1.89% (inactive). Further, the inhibition in assay [5] was -5.81% (inactive); in assay [6] it was -7.82% (inactive).
Consider `COCCCNCC(=O)Nc1ccc(OC(F)(F)F)cc1`, for which the viability in assay [1] is 102% (inactive); in assay [2] it was 113% (inactive); in assay [3], 98.5% (inactive); in assay [4] (setting [7]), 85.5%; in assay [4] (setting [8]), 98.5%. The differential viability (reversal) in assay [4] (H69AR cells + 2 uM doxorubicin) was 13% (inactive). The inhibition in assay [5] is -9.2% (inactive); in assay [6], -5.82% (inactive).
Take `CCOc1ccc(-c2nc(N)ncc2-c2ccccc2)c(O)c1`: the viability is 136% (inactive) in assay [1]; 95.3% (inactive) in assay [2]; 65.3% (inactive) in assay [3]; 79.6% in assay [4] (setting [7]); 65.3% in assay [4] (setting [8]). The differential viability (reversal) in assay [4] (H69AR cells + 2 uM doxorubicin) was -14.3% (inactive). Moreover, the inhibition was -5.95% (inactive) in assay [5] and -8.1% (inactive) in assay [6].
As to `CN(C)c1ccc(NC(=O)c2ccncc2)c2ccccc12`, the viability was 113% (inactive) in assay [1]; 108% (inactive) in assay [2]; 101% (inactive) in assay [3]; 95.2% in assay [4] (setting [7]); 101% in assay [4] (setting [8]). Further, in assay [4] (H69AR cells + 2 uM doxorubicin), the differential viability (reversal) is 5.85% (inactive). The inhibition in assay [5] is -7.43% (inactive); in assay [6] it was -0.73% (inactive).
For `CC(=O)NC(C)C(=O)OCc1ccc(Cl)cc1Cl` (centres undefined), the viability in assay [1] is 66% (inactive); in assay [2], 99.5% (inactive); in assay [3], 103% (inactive); in assay [4] (setting [7]) it was 95.2%; in assay [4] (setting [8]), 103%. Besides, the differential viability (reversal) in assay [4] (H69AR cells + 2 uM doxorubicin) is 7.35% (inactive). The inhibition in assay [5] was -4.79% (inactive); in assay [6] it was -1.27% (inactive).
Consider `O=C(Nc1sccc1C(=O)NCc1ccco1)c1cccnc1`, for which the viability in assay [1] is 90% (inactive); in assay [2], 96.8% (inactive); in assay [3], 79.6% (inactive); in assay [4] (setting [7]), 84.5%; in assay [4] (setting [8]), 79.6%. Moreover, in assay [4] (H69AR cells + 2 uM doxorubicin), the differential viability (reversal) is -4.98% (inactive). The inhibition in assay [5] is -0.55% (inactive); in assay [6] it was 2.55% (inactive).
`CC(=O)Nc1c(O)n(C)c2ccccc12`: the viability in assay [1] was 65% (inactive); in assay [2] it was 103% (inactive); in assay [3], 96.3% (inactive); in assay [4] (setting [7]), 111%; in assay [4] (setting [8]), 96.3%. Also, in assay [4] (H69AR cells + 2 uM doxorubicin), the differential viability (reversal) was -14.5% (inactive). The inhibition in assay [5] is -5.75% (inactive); in assay [6], 4.55% (inactive).
For the compound `CCOC(=O)Nc1nnc(-c2ccccc2OC)s1`, the viability in assay [1] is 86% (inactive); in assay [2], 98.2% (inactive); in assay [3] it was 93.9% (inactive); in assay [4] (setting [7]), 93.3%; in assay [4] (setting [8]), 93.9%. Besides, the differential viability (reversal) in assay [4] (H69AR cells + 2 uM doxorubicin) was 0.53% (inactive). In addition, the inhibition in assay [5] was -0.14% (inactive); in assay [6], -4.68% (inactive).
As to `COc1ccccc1C1N(c2ccc(F)cc2)C(=O)C2CCCN21` (centres undefined), the viability in assay [1] is 102% (inactive); in assay [2] it was 111% (inactive); in assay [3], 108% (inactive); in assay [4] (setting [7]), 90.1%; in assay [4] (setting [8]) it was 108%. In addition, in assay [4] (H69AR cells + 2 uM doxorubicin), the differential viability (reversal) is 17.8% (inactive). For the same compound, the inhibition in assay [5] is -5.07% (inactive); in assay [6], -1.27% (inactive).
Take `COc1c2occc2c(OC)c2c(=O)cc(C)oc12`: the viability is 87% (inactive) in assay [1]; 67.9% (inactive) in assay [2]; 91.2% (inactive) in assay [3]; 92.8% in assay [4] (setting [7]); 91.2% in assay [4] (setting [8]). In addition, the differential viability (reversal) in assay [4] (H69AR cells + 2 uM doxorubicin) is -1.66% (inactive). The figures for the inhibition in assay [5] and in assay [6] were 0.13% (inactive) and -5.17% (inactive), respectively.
Take `O=C(CSc1nnc(Cc2ccccc2)n1-c1cccc(Cl)c1)N1CCOCC1`: the viability in assay [1] is 106% (inactive); in assay [2], 94.2% (inactive); in assay [3], 85.6% (inactive); in assay [4] (setting [7]), 81.3%; in assay [4] (setting [8]) it was 85.6%. In assay [4] (H69AR cells + 2 uM doxorubicin), the differential viability (reversal) is 4.24% (inactive). Besides, the values for the inhibition in assay [5] and in assay [6] were -4.8% (inactive) and -7.64% (inactive), respectively.
In the case of `COC(=O)C1=C(C)NC(C)=C(C(=O)OC)C1C(=O)OC1CCCCC1=O` (centres undefined), the viability is 89% (inactive) in assay [1]; 105% (inactive) in assay [2]; 97.3% (inactive) in assay [3]; 94% in assay [4] (setting [7]); 97.3% in assay [4] (setting [8]). Moreover, the differential viability (reversal) in assay [4] (H69AR cells + 2 uM doxorubicin) is 3.25% (inactive). In addition, the inhibition in assay [5] is -4.46% (inactive); in assay [6] it was -0.49% (inactive).
In the case of `O=C(NC1(C(F)(F)F)C(=O)Nc2c1c(=O)[nH]c(=O)n2Cc1ccco1)C1CCCCC1` (centres undefined), the viability is 106% (inactive) in assay [1]; 97.6% (inactive) in assay [2]; 97.9% (inactive) in assay [3]; 80.4% in assay [4] (setting [7]); 97.9% in assay [4] (setting [8]). Also, the differential viability (reversal) in assay [4] (H69AR cells + 2 uM doxorubicin) is 17.5% (inactive). Further, the inhibition in assay [5] is -6.49% (inactive); in assay [6] it was -1.82% (inactive).
For the compound `CCCCn1cnc2c1c(=O)n(C)c(=O)n2C`, the viability was 77% (inactive) in assay [1]; 100% (inactive) in assay [2]; 100% (inactive) in assay [3]; 89% in assay [4] (setting [7]); 100% in assay [4] (setting [8]). In addition, the differential viability (reversal) in assay [4] (H69AR cells + 2 uM doxorubicin) was 11.1% (inactive). The inhibition in assay [5] is 3.24% (inactive); in assay [6], 0.18% (inactive).
For the compound `COc1ccc(OCCN2C(=O)NC(C)(c3ccc(C)cc3)C2=O)cc1` (centres undefined), the viability in assay [1] is 119% (inactive); in assay [2], 101% (inactive); in assay [3], 91.1% (inactive); in assay [4] (setting [7]) it was 94.9%; in assay [4] (setting [8]), 91.1%. Moreover, the differential viability (reversal) in assay [4] (H69AR cells + 2 uM doxorubicin) is -3.77% (inactive). The results for the inhibition in assay [5] and in assay [6] were 3.15% (inactive) and -4.03% (inactive), respectively.
As to `c1cc2c(cc1C1CCCN1)OCCCO2` (centres undefined), the viability was 103% (inactive) in assay [1]; 113% (inactive) in assay [2]; 91.6% (inactive) in assay [3]; 99.5% in assay [4] (setting [7]); 91.6% in assay [4] (setting [8]). Further, the differential viability (reversal) in assay [4] (H69AR cells + 2 uM doxorubicin) is -7.94% (inactive). For the same compound, the inhibition in assay [5] is -5.21% (inactive); in assay [6], 2% (inactive).
For the compound `COc1ccc(CN2C(=O)[C@@H]3C(c4ccc(F)cc4)=NO[C@@H]3C2=O)cc1`, the viability in assay [1] was 91% (inactive); in assay [2], 114% (inactive); in assay [3], 89.1% (inactive); in assay [4] (setting [7]), 85.6%; in assay [4] (setting [8]), 89.1%. For the same compound, the differential viability (reversal) in assay [4] (H69AR cells + 2 uM doxorubicin) is 3.49% (inactive). The inhibition was -6.62% (inactive) in assay [5] and 1.64% (inactive) in assay [6].
In the case of `O=C(CCNNC(=O)c1ccncc1)NCc1ccccc1`, the viability in assay [1] was 72% (inactive); in assay [2], 84.7% (inactive); in assay [3], 93.5% (inactive); in assay [4] (setting [7]), 87%; in assay [4] (setting [8]) it was 93.5%. Besides, the differential viability (reversal) in assay [4] (H69AR cells + 2 uM doxorubicin) is 6.55% (inactive). The inhibition was -7.53% (inactive) in assay [5] and -2.67% (inactive) in assay [6].
With `CCC1CCCCN1C(=O)C1CC(c2cc(Cl)c(OC)cc2OC)=NO1` (centres undefined), the viability in assay [1] was 86% (inactive); in assay [2] it was 89.7% (inactive); in assay [3], 96.6% (inactive); in assay [4] (setting [7]) it was 101%; in assay [4] (setting [8]), 96.6%. Besides, in assay [4] (H69AR cells + 2 uM doxorubicin), the differential viability (reversal) was -4.29% (inactive). The inhibition in assay [5] is -2.86% (inactive); in assay [6] it was -3.77% (inactive).
Turning to `Cc1cc(C(F)(F)F)nc(NCc2cccnc2)n1`, the viability in assay [1] is 97% (inactive); in assay [2], 96.4% (inactive); in assay [3], 92.5% (inactive); in assay [4] (setting [7]) it was 82.9%; in assay [4] (setting [8]) it was 92.5%. Also, in assay [4] (H69AR cells + 2 uM doxorubicin), the differential viability (reversal) was 9.55% (inactive). Besides, the inhibition in assay [5] is -1.04% (inactive); in assay [6] it was -1.97% (inactive).
As to `Cc1cccc(NC(=O)C2CCCN2C(=O)OCC(C)C)c1C` (centres undefined), the viability in assay [1] was 96% (inactive); in assay [2], 108% (inactive); in assay [3], 92% (inactive); in assay [4] (setting [7]) it was 83.5%; in assay [4] (setting [8]) it was 92%. The differential viability (reversal) in assay [4] (H69AR cells + 2 uM doxorubicin) was 8.52% (inactive). The inhibition was -4.86% (inactive) in assay [5] and -3.82% (inactive) in assay [6].
For `COc1ccc(CC(=O)Nc2cc(Cl)ccc2O)cc1`, the viability in assay [1] is 110% (inactive); in assay [2], 84.5% (inactive); in assay [3], 81.1% (inactive); in assay [4] (setting [7]), 80.4%; in assay [4] (setting [8]), 81.1%. In assay [4] (H69AR cells + 2 uM doxorubicin), the differential viability (reversal) is 0.69% (inactive). For the same compound, the inhibition was -4.53% (inactive) in assay [5] and -3.09% (inactive) in assay [6].
Take `CNC(=O)OC(C)CNS(=O)(=O)c1ccc(C)cc1` (centres undefined): the viability in assay [1] was 60% (inactive); in assay [2], 106% (inactive); in assay [3], 97% (inactive); in assay [4] (setting [7]), 90.8%; in assay [4] (setting [8]), 97%. In addition, the differential viability (reversal) in assay [4] (H69AR cells + 2 uM doxorubicin) is 6.22% (inactive). In addition, the inhibition in assay [5] is -7.4% (inactive); in assay [6], 0.55% (inactive).
